Consider 102 compounds from PubChem BioAssay AID588342 (National Center for Advancing Translational Sciences (NCATS), 2011).

Screen size: about 360,000 compounds; about 25,000 (6.9%) were called active. Another 9% or so got no clear call; they are omitted. What follows is part of a selection rich in actives, with near analogues and random picks from the rest. A call without a number means that no potency is given here. Values without a mark were called inactive. Calls come from the whole dose curve; as a rule, active = well fitted inhibition curve with a large enough effect; inconclusive = small, poorly fitted or top-dose-only effect; inactive = flat fitted curve, though single readings scatter.
Potency is the fitted concentration of half-maximal effect.

For the assay, the target named is Luciferin 4-monooxygenase (Photinus pyralis) (UniProt P08659). Description: qHTS profiling assay for firefly luciferase inhibitor/activator using purifed enzyme and Km concentrations of substrates (counterscreen for miR-21 project). Note: nearly all actives have a fitted effect of over 55% in size. Conditions: purified FLuc, luminescence inhibition; series mostly up to 57.5 µM. In short, it runs like this: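 Purified P. pyralis luciferase, 10 nM final, with Km-level 10 uM D-luciferin and 10 uM ATP in 50 mM Tris acetate pH 7.5, 10 mM Mg acetate, 0.01% Tween-20, 0.05% BSA; 6-point qHTS titration about 60 µM downward; luminescence read.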
Luciferin 4-monooxygenase (Photinus pyralis), sequence (P08659 whole entry, looked up): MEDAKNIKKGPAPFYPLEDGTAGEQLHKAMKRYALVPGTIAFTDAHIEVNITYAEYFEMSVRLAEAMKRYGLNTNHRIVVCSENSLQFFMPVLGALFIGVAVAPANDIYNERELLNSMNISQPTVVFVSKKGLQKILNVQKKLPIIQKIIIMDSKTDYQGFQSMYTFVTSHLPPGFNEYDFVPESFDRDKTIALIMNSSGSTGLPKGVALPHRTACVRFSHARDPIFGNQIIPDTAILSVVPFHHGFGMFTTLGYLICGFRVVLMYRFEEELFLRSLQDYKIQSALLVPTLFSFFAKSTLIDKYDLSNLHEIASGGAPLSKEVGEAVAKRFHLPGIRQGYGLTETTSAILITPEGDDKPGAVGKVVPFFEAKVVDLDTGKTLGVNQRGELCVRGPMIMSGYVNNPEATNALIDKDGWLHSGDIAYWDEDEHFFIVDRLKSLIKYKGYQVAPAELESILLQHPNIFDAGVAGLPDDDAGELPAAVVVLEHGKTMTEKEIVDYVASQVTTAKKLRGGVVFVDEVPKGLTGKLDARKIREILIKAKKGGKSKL
Turning to `Cc1ccc(NC(=O)CCCNC(=O)c2ccc(Cl)cc2)cc1S(=O)(=O)N1CCOCC1`, the Potency entry is “inactive”.
Still for that read-out and setting: the entry for `CCN(CC)CCCSc1nc2ccccc2s1` is “inactive”; for `CCOC(=O)c1cc2c(=O)n3ccccc3nc2n(CC2CCCO2)c1=NC(=O)c1ccccc1F` (configuration not stated) it is “inactive”; for `Cc1ccc(NC(=S)Nc2ncccc2C)c(C)c1` it is 6.75 µM (active).
For the compound `CCOC(OCC)c1ccc(/C=C\c2nccc(N)n2)cc1`, the Potency was 8.49 µM (active).
As to `Cc1cccc(NC(=O)c2ccc(F)c(S(=O)(=O)N(C)C3CCCCC3)c2)c1`, the Potency entry is “inactive”.
Consider `O=C(/C=C/c1cccc([N+](=O)[O-])c1)OCC(=O)N1CCOCC1`, for which the Potency entry is “inactive”.
Same read-out and setting: the entry for `COc1ccc(CCNC2=C(Cl)C(=O)N(Cc3ccccc3)C2=O)cc1OC` is “inactive”; for `Cc1ccc(S(=O)(=O)N2CCC(C(=O)OCC(=O)N3CC(=O)Nc4ccccc43)CC2)cc1` it is “inactive”; for `Cc1ccc(C(=O)Nc2c(C#N)c(C)c(C)n2Cc2ccccc2)cc1` it is “inactive”.
Regarding `C/C(=N\NC(=O)c1ccccc1F)c1ccccn1`, the Potency was 2.39 µM (active).
`O=C1CC(NNc2ccccc2)C(=O)N1c1cccc(Cl)c1` (configuration not stated): the Potency result was “inactive”.
As for `Cc1cc2nc(NC(=O)c3ccc(S(=O)(=O)N4CCOCC4)cc3)sc2cc1C`, the Potency entry is “inactive”.
Take `CC(NS(=O)(=O)c1ccc(Cl)cc1)C(=O)Nc1ccc2c(c1)OCCO2` (configuration not stated): the Potency entry is “inactive”.
Regarding `O=C(Nn1cnc2ccccc2c1=O)c1ccc([N+](=O)[O-])cc1Cl`, the Potency result is “inactive”.
`Cc1ccc(-n2c(=O)c3cccnc3n2CC(=O)Nc2ccccc2C(F)(F)F)cc1C`: the Potency entry was “inactive”.
Consider `CSc1ccc(NC(=O)/C=C/C(=O)O)cc1`, for which the Potency result was “inactive”.
Same read-out and setting: the entry for `Cc1nn(Cc2ccc(Cl)cc2)c(Cl)c1/C=N/NC(=O)CNc1ccccc1F` is “inactive”.
Still for that read-out and setting: the entry for `Cc1cccc(NC(=O)Cn2nc(-c3ccc(Cl)cc3)c3ccccc3c2=O)c1` is “inactive”; for `Cn1cc(S(=O)(=O)Nc2ccc(Cl)cc2Cl)c(=O)n(C)c1=O` it is “inactive”.
For the compound `Cc1ccc(OC(=O)CCC(=O)Nc2ccc(Br)cc2)cc1`, the Potency result is “inactive”.
In the case of `COc1ccccc1NC(=O)c1ccc(N2CC3CC(C2)c2cccc(=O)n2C3)c(NC(=O)c2cccnc2)c1` (configuration not stated), the Potency result was “inactive”.
Regarding `Cc1ccc(S(=O)(=O)N2CCC(C(=O)OCC(=O)N(C)c3ccccc3)CC2)cc1C`, the Potency entry is “inactive”.
The same measure, in the same setting: the entry for `O=C(CSc1nc2ccccc2nc1Cc1ccccc1)N1CCCCC1` is “inactive”; for `CC(=O)Nc1ccc(S(=O)(=O)NC2(C(F)(F)F)C(=O)NC(C)=C2C#N)cc1` (configuration not stated) it is “inactive”.
In the case of `CCc1ccc(CNCc2c(C(=O)O)n(Cc3ccc(F)cc3Cl)c3cc(OC)ccc23)cc1`, the Potency entry was “inactive”.
The same measure, in the same setting: the entry for `CCOc1ncccc1C(=O)Nc1ccc(S(=O)(=O)Nc2nc(C)cc(C)n2)cc1` is “inactive”; for `COc1ccccc1C(=O)NCC(=O)NCCSc1ccc(Br)cc1` it is “inactive”.
As to `CCOc1ccccc1-c1cc(C(=O)N/N=C(\C)c2cccnc2)c2ccccc2n1`, the Potency entry was “inactive”.
For `CCn1nccc1C(=O)Nc1ccc(S(=O)(=O)NC23CC4CC(CC(C4)C2)C3)cc1`, the Potency entry was “inactive”.
Same read-out and setting: the entry for `O=C(Nc1cc(-c2nc3ccccc3o2)ccc1Cl)c1cc([N+](=O)[O-])ccc1N1CCOCC1` is “inactive”; for `CNC(=O)c1nnn(-c2ccccc2)c1C(=O)NC` it is “inactive”.
Take `CC(C)c1ccc(OCC(O)CN2CCN(c3ccccn3)CC2)cc1` (configuration not stated): the Potency result is “inactive”.
Same read-out and setting: the entry for `O=C(Nc1ccc2oc(-c3ccc(O)c(Br)c3)nc2c1)c1cc2ccccc2o1` is “inactive”.
On the same count and under the same terms, the entry for `Cc1ccc2c(=O)c(C(=O)c3ccc(F)cc3)cn(CC(=O)NC3CCCCC3)c2n1` is “inactive”; for `Cc1cccc(N2CCN(C3=C(c4ccccc4)C(=O)c4ccccc43)CC2)c1C` it is “inactive”.
Same read-out and setting: the figure for `Clc1ccc(Cc2nnc(-c3cccs3)o2)cc1` is 19 µM (active); for `Fc1ccc(-n2ncc3c(Nc4ccc(Oc5ccccc5)cc4)ncnc32)cc1` it is “inactive”; for `CCN(CCCNC(=O)c1cc2cc3cc(OC)ccc3nc2s1)c1ccccc1` it is “inactive”.
For the compound `COc1ccc(C(=O)Cn2nnc(-c3ccc(N4CCOCC4)cc3)n2)cc1OC`, the Potency is 8.49 µM (active).
The same measure, in the same setting: the entry for `CCOC(=O)CN1C(C(=O)c2ccccc2)=C(OC(=O)C(C)(C)C)c2ccccc2S1(=O)=O` is “inactive”; for `Cc1ccc(NC(=O)Nc2nnc(-c3ccncc3)s2)cc1` it is “inactive”.
For the compound `O=S(=O)(c1ccc(Br)cc1)c1nnn2c1nc(N1CCOCC1)c1sccc12`, the Potency result is “inactive”.
On the same count and under the same terms, the entry for `CCOc1ccc2nc(NC(=O)CSc3nc4c(c(=O)n(C)c(=O)n4C)n3CC)sc2c1` is “inactive”; for `COc1ccc(/C=C(\C#N)C(=O)OCC(=O)N(C)C2CCS(=O)(=O)C2)cc1` (configuration not stated) it is “inactive”.
As for `Brc1cccc(-c2nnc3n2CCC3)c1`, the Potency result is “inactive”.
Still for that read-out and setting: the entry for `COc1ccc(-c2cc(-c3ccccc3)nc3c2COc2ccc(Cl)cc2-3)cc1` is “inactive”; for `COc1cc(/C=C(\C#N)c2nc3c(s2)CC(C)CC3)ccc1O` (configuration not stated) it is 0.675 µM (active); for `C/C(=N\NC(=O)c1nc(C)cc(C)n1)c1ccccc1` it is 12 µM (active).
On the same count and under the same terms, the figure for `COCCNC(=O)Nc1ccc2nc(-c3ccco3)c(-c3ccco3)nc2c1` is 21.3 µM (active); for `Cc1cnc(NC(=O)c2ccccn2)s1` it is 2.69 µM (active).
In the case of `CCC(=O)Nc1ccc(C(=O)Nc2cccc(OC)c2)cc1`, the Potency is 23.9 µM (active).
The same measure, in the same setting: the entry for `COc1ccc2c(c1)c(=O)c(C(=O)c1ccccc1)cn2CC(=O)Nc1ccc2c(c1)OCCO2` is “inactive”; for `C=CCNC(=O)/C(=C\c1cccc([N+](=O)[O-])c1)NC(=O)c1ccccc1` it is “inactive”.
On the same count and under the same terms, the entry for `O=C(NCc1cccs1)c1cc(-c2ccccn2)nc2ccc(Br)cc12` is “inactive”; for `COc1ccc(C(=S)Nc2ccccc2)cc1` it is 13.5 µM (active).
On to `O=C(COC(=O)Cc1ccc(Br)cc1)Nc1ccc(N2CCOCC2)cc1`, for which the Potency result was “inactive”.
In the case of `COc1cc2c(=O)c(S(=O)(=O)c3ccc(C(C)C)cc3)cn(Cc3ccccc3C)c2cc1OC`, the Potency result is “inactive”.
Still for that read-out and setting: the entry for `Cc1c(C=O)c2ccccc2n1CC(=O)O` is “inactive”; for `COc1ccc(-n2ncc3c(N4CCc5ccccc54)ncnc32)cc1` it is 0.379 µM (active); for `COc1cccc(C(=O)NCc2ccc3c(c2)CCN3C(=O)c2ccncc2)c1` it is “inactive”.
The same measure, in the same setting: the entry for `Cn1c(NC(=O)c2ccc3c(c2)OCO3)cc(=O)n(C)c1=O` is “inactive”; for `COc1ccc(NC(=O)CN2CCCN(Cc3ccccc3)S2(=O)=O)cc1` it is “inactive”; for `O=C(CN1CCN(Cc2ccc(Cl)cc2)C1=O)NCc1ccc(F)cc1` it is “inactive”.
The same measure, in the same setting: the figure for `O=C(CSc1cccc[n+]1[O-])c1ccc(-c2ccccc2)cc1` is 19 µM (active).
In the case of `COc1ccc(N(Cc2ccccc2)S(=O)(=O)c2cccc(C(=O)O)c2)cc1`, the Potency result is “inactive”.
Consider `CCc1nn(CCCC(=O)NCc2ccccc2OC)c(=O)c2cc3occc3n12`, for which the Potency entry is “inactive”.
On to `COc1ccc(OC)c(-c2csc(-c3c(N)c(C(=O)c4ccccc4)n4ccccc34)n2)c1`, for which the Potency result was “inactive”.
Consider `CCc1nnc(NC(=O)c2nc3nccc(C)n3n2)s1`, for which the Potency entry is “inactive”.
On the same count and under the same terms, the entry for `COC(=O)c1ccccc1NC(=S)NC(=O)c1ccccc1F` is “inactive”; for `CC(=O)Nc1ccc(S(=O)(=O)Nc2ccc(N3CCOCC3)c(F)c2)cc1` it is “inactive”.
As to `Cc1ccccc1C(=O)N1CCC(C(=O)Nc2ccc(S(=O)(=O)N(C)C(C)C)cc2)CC1`, the Potency entry is “inactive”.
As for `O=C(NNS(=O)(=O)c1ccc([N+](=O)[O-])cc1)C1CCCCC1`, the Potency result was “inactive”.
On to `COc1ccc(C(=O)CSc2nc(C)cc(C)n2)cc1[N+](=O)[O-]`, for which the Potency entry was “inactive”.
As for `O=C(NCC(O)c1ccc([N+](=O)[O-])cc1)C1CCCCC1` (configuration not stated), the Potency result was “inactive”.
On the same count and under the same terms, the entry for `O=C(c1ccc(NS(=O)(=O)c2ccc3[nH]c(=O)[nH]c3c2)cc1)N1CCCCC1` is “inactive”; for `CCCCN(C)CCCNC(=O)CN1N=C(c2ccc(OC)cc2)CCC1=O` it is “inactive”.
With `NC(=O)Cn1nc([N+](=O)[O-])nc1Oc1ccc(Br)cc1`, the Potency result is “inactive”.
As for `Cc1ccc(C(=O)OCC(=O)Nc2ccc(Cl)cn2)cc1S(=O)(=O)N1CCOCC1`, the Potency result was “inactive”.
For the compound `COc1ccc(/C=N/OCc2ccccc2C#N)c(OC)c1`, the Potency is 21.3 µM (active).
Consider `CN1CCN(S(=O)(=O)c2cccc(C(=O)O)c2)CC1`, for which the Potency result is “inactive”.
For the compound `Cc1cccc(OCCC(=O)OCc2csc(CC(=O)Nc3ccccc3C)n2)c1`, the Potency result was “inactive”.
As to `COc1ccc(NC(=O)CN(C)C(=O)c2cc(-c3ccc(C)o3)nc3ccccc23)cc1`, the Potency was 3.38 µM (active).
As for `Cc1cc(C(F)(F)F)nc(SCC(=O)Nc2nccs2)n1`, the Potency result is “inactive”.
Turning to `CCOc1ccc(C2NC(=S)NC3=C2CCc2ccccc23)cc1` (configuration not stated), the Potency is 21.3 µM (active).
Same read-out and setting: the entry for `Cc1ccc(S(=O)(=O)CCC(=O)OCC(=O)N(C)C2CCS(=O)(=O)C2)cc1` (configuration not stated) is “inactive”; for `CCC1C/C(=C/c2cccs2)C(=O)/C(=C/c2cccs2)C1` (configuration not stated) it is “inactive”; for `Cc1ccc(NC(=O)CSc2nc3c([nH]c4ccccc43)c(=O)n2-c2ccccc2)cc1Cl` it is “inactive”.
Still for that read-out and setting: the entry for `CNCC(O)CN1CCN(c2ccccc2OC)CC1` (configuration not stated) is “inactive”.
Consider `Cc1ccc2nc(-c3ccc(NC(=O)CN(C)S(=O)(=O)c4ccccc4)cc3)sc2c1`, for which the Potency was 15.1 µM (active).
`Cc1ccccc1OCC(=O)Nc1ccc(N2CCN(C(=O)C(C)C)CC2)c(Cl)c1`: the Potency result was “inactive”.
Same read-out and setting: the entry for `O=C(NCCOc1ccccc1Cl)C(=O)Nc1ccccc1` is “inactive”; for `CCOc1ccc(N/C=C/C(=O)c2cc(OC)c(OC)c(OC)c2)cc1` it is 13.5 µM (active); for `CC(C)c1ccc(C(=O)NCCCc2ccccc2)cc1` it is 10.7 µM (active).
On to `O=C(Nc1ccccc1Cl)O/N=C(/c1ccccc1)c1ccccn1`, for which the Potency result is “inactive”.
With `CNC(=O)n1ccc(C(=O)N2CCCCC2)n1`, the activity change, negative = inhibition was 2.3% [at 2.3 µM].
For the compound `O=C(NCC1CCCO1)/C(=C\c1ccco1)NC(=O)c1ccccc1` (configuration not stated), the Potency result is “inactive”.
The same measure, in the same setting: the entry for `Nc1nnn(CC(=O)N/N=C/c2ccc(O)cc2)n1` is “inactive”; for `CCOc1ccc(-c2nonc2NC(=O)c2oc3ccc(C)cc3c2C)cc1OCC` it is “inactive”; for `Cc1ccc(Oc2c(C(F)(F)F)oc3c(CN4CCCCC4)c(O)ccc3c2=O)cc1` it is “inactive”.
For `O=C(Nc1cccc2ccccc12)c1onc2c1CCCC2`, the Potency was 8.49 µM (active).
Same read-out and setting: the entry for `COc1ccc(CCNC(=O)c2cnc3sc(N4CCCCCC4)nn3c2=O)cc1OC` is “inactive”.
